Results taken from PubChem BioAssay AID488837 (National Center for Advancing Translational Sciences (NCATS), 2010).
About 20 (0.006%) of roughly 330,000 compounds were called active. Inconclusive results (about 1%) are left out. Calls follow the shape of the dose curve; as a rule, active = well fitted inhibition curve with a large enough effect; inconclusive = small, poorly fitted or top-dose-only effect, or effect the other way; inactive = flat fitted curve, though single readings scatter. For the sample, actives were picked, then their nearest neighbours and some compounds at random.

Each compound was assayed against Protein phosphatase EYA2 (Homo sapiens) (UniProt O00167) (assay: qHTS Assay for Inhibitors of the Phosphatase Activity of Eya2). Settings: recombinant Eya2, OMFP fluorescence dephosphorylation (OMFP is methylfluorescein phosphate); series mostly up to 76.9 µM.
Source text: The Eya family of proteins are essential co-activators of the Six1 transcription factor. Six1 is a developmental gene that is abnormally re-expressed in a large percentage of breast cancers. This over-expression plays a causal role in the initiation and metastatic development of breast cancers. The Eya family of proteins was also found to contain a unique HAD phosphatase domain with protein tyrosine phosphatase activity which can potentially play a role in Six1-mediated breast tumorigenesis. […] We have developed and optimized a 1536 well fluorescence-based HTS assay targeting the phosphatase activity of Eya2. Inhibitors found against Eya2 could serve as potential therapeutic tools to inhibit Six1-mediated breast tumorigenesis and to increase the efficiency of radiation and certain chemo therapy. These inhibitors could also be used as chemical probes to study the function of Eya2's phosphatase activity and its role in Six1-mediated breast tumorigenesis.
The Eya2 enzyme was kindly provided by the laboratory of Dr. Rui Zhao. The 3-O-methyl-fluorescein phosphate (OMFP) substrate and all buffer reagents were purchased from Sigma Aldrich. qHTS Assay Setup: 1. Buffer- 50 mM HEPES pH 7.5, 50 mM NaCl, 5 uM MgCl2, 0.05% BSA, 1 mM DTT. 2. OMFP Stock- 10 mM solution prepared in 100% DMSO and stored in single use aliquots at -20C. Assay Procedure- 1. Dispense 1.5 ul per well of Eya2 at 0.2 uM in black medium binding 1536 well Greiner plate 2. Transfer 23 nl of compound and control compound (EGTA) to plate 3. Incubate at ambient for 10 minutes 4. Dispense 1.5 ul per well of OMFP at 50 uM 5. Incubate at ambient for 10 minutes 6. Read on ViewLux using Excitation = 485 nm, Emission = 525 nm

Protein phosphatase EYA2 (Homo sapiens), sequence (O00167 whole entry, looked up, the tested form may be a part): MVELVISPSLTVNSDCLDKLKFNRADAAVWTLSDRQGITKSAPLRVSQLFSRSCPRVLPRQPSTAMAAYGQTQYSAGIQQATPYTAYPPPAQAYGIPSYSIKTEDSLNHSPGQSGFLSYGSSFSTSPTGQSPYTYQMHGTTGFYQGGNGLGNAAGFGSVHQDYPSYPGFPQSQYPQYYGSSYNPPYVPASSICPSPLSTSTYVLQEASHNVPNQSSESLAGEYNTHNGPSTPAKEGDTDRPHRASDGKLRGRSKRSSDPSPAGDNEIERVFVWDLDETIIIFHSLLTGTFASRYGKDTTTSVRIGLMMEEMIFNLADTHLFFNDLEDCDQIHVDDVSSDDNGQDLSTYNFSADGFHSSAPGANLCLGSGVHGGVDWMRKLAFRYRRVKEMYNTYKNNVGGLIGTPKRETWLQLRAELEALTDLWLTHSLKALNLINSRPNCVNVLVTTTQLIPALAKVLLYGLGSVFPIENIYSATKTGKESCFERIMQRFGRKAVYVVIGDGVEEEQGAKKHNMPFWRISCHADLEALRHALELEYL

activity, negative = inhibition, inactive:
COc1cccc2cc(-c3cc(=O)oc4cc(C)c(O)cc34)oc12
COc1ccc(C(C(=O)NC2CCCC2)N(CCCO)C(=O)Cn2nnc(-c3ccc(C)o3)n2)cc1 (configuration not stated)
CCCc1nc(SCC(=O)Nc2ccccc2OC)c2c(=O)n(C)c(=O)n(C)c2n1
CC(=O)NCCC(=O)Nc1cc(S(=O)(=O)N2CCCCC2)ccc1Oc1cccc(C)c1
COc1ccc(C(=O)CCc2ccccc2O)c(OC)c1
COc1ccc(S(=O)(=O)N2CCCC(C(=O)NCCCn3ccnc3)C2)cc1OC (configuration not stated)
CCCCc1ccc(NC(=S)N2CCCC(CO)C2)cc1 (configuration not stated)
CCOc1ccc(C(=O)CCC(=O)Nc2ccncc2)cc1
CCN(CC)C(=O)Oc1ccc(Br)cc1C(=O)Nc1ccc(F)c(Cl)c1
O=C(NCc1ccccc1Cl)C(=O)NCC1CCCN1S(=O)(=O)c1cccs1 (configuration not stated)
O=C(O)c1cc(S(=O)(=O)Nc2ccc3cn[nH]c3c2)ccc1Br
CCCCOC(=O)Nc1nccs1
CCN(CC)Cc1c(C(=O)N/N=C/c2cccc(OCc3ccc(F)cc3)c2)nnn1-c1nonc1N
O=C(CN1CCN(S(=O)(=O)c2ccc3ccccc3c2)CC1)NC(=O)NC1CCCCC1
O=C1COc2ccc(C(=O)COC(=O)C3CC(O)CN3S(=O)(=O)c3ccc(Cl)cc3)cc2N1 (configuration not stated)
CCC1(C)CC(=O)NC1=O (configuration not stated)
Cc1ccc(CNC(=O)CCS(=O)(=O)c2ccc3c(c2)CC(C)N3C(=O)C2CC2)o1 (configuration not stated)
Cc1ccc(S(=O)(=O)N(CC(=O)N/N=C/c2ccc(F)cc2)c2cccc3cccnc23)cc1
CC1=CCC2C(=O)N(c3cccc(C(=O)NC(C)c4ccccc4)c3)C(=O)C2C1 (configuration not stated)
CCOc1ccc(Br)cc1S(=O)(=O)Nc1ccc(S(=O)(=O)Nc2cc(C)on2)cc1
Cc1ccc2nc(NC(=O)CSc3nc(=O)n(CCCN(C)C)c4c3CCC4)sc2c1
Cc1csc(=O)n1CC(=O)OCC(=O)N(CC(C)C)c1c(N)n(Cc2ccccc2)c(=O)[nH]c1=O
CN(c1ccc(OCC(=O)OCC(=O)Nc2cccc([N+](=O)[O-])c2)cc1)S(=O)(=O)c1ccc(F)cc1
CCOc1cc(/C=N/Nc2cc(C)nc3ccc(C)cc23)ccc1O
C[C@@H](CN1CCC[C@H]1CN1C(N)=NC[C@@H]1Cc1ccccc1)N1C[C@@H](Cc2ccccc2)N(CCCC2CCCC2)C1=N
Cc1ccc(S(=O)(=O)N(C)C)cc1NC(=O)c1ccccc1Br
Nc1ccc(Nc2cc(O)c3ncccc3c2)cc1
COc1ccc(S(=O)(=O)N2CCN(C(=O)N(C)C)C2C)cc1 (configuration not stated)
COc1ccc(C(=O)N(CCN2CCOCC2)CC(=O)NC2CCCC2)cc1OC
O=C(NC(Cc1c[nH]c2ccccc12)C(=O)O)/C(=C/c1ccco1)NC(=O)c1ccccc1 (configuration not stated)
Cc1ccc(NS(=O)(=O)c2ccc3c(c2)NC(=O)CO3)cc1
O=C(CCC(=O)OCc1cccc(C(=O)Oc2ccccc2)c1)Nc1cccc2ccccc12
CCOC(=O)c1ccc2c(c1)nc(SCC(=O)NC(C)C)n2CC
CC1CC(C)CN(CCCNC(=O)Cn2ncc3c([nH]c4ccccc43)c2=O)C1 (configuration not stated)
NS(=O)(=O)c1ccc(CCNS(=O)(=O)c2cccc3cccnc23)cc1
Cc1cc(C)nc(SC2CCCCC2NS(=O)(=O)c2ccc(Cl)cc2)n1 (configuration not stated)
COc1ccc(NC(=O)C/C(C)=N/NC(=O)c2cnccn2)cc1Cl
CC(C)c1nnc(NC(=O)C2CC(=O)N(CCc3ccc(F)cc3)C2)s1 (configuration not stated)
CN(Cc1nc2ccc(F)cc2[nH]1)Cc1nc(CC2CC2)no1
CCOc1ncccc1C(=O)NNC(=O)c1cccc(S(=O)(=O)Nc2ccccc2OC)c1
CC(C)=CCN1CCN(Cc2ccc(Oc3ncccn3)cc2)CC1CCO (configuration not stated)
CC(C)C(NC(=O)c1c(F)cccc1F)C(=O)NNC(=O)c1ccccc1 (configuration not stated)
COc1ccc(COC(=O)c2ccc(Cl)c(S(=O)(=O)N3CCOCC3)c2)cc1F
CCc1cc(C(=O)OC)c(NC(=O)CC2Sc3ccc(C(F)(F)F)cc3NC2=O)s1 (configuration not stated)
CN(CC(=O)Nc1c(Cl)cccc1Cl)C(=O)CC1OC(=O)c2ccccc21 (configuration not stated)
O=C(CN(C(=O)c1csnn1)c1cccc(F)c1)NCc1ccc(F)cc1
CCNc1nc(Oc2ccc(C(=O)OC)cc2)nc(N2CCOCC2)n1
COc1ccc(N2CCN(C(=O)CN3C(=O)COc4ccccc43)CC2)cc1
CCN(CC(=O)NC1CCS(=O)(=O)C1)S(=O)(=O)c1ccccc1 (configuration not stated)
O=C(NCc1ccco1)C1CCCN1S(=O)(=O)c1ccccc1C(F)(F)F (configuration not stated)
CCn1cc(CN2CCC(n3nccc3NC(=O)CCCc3ccccc3)CC2)c(C)n1
CC(C)CN(C(=O)CN1CCN(S(=O)(=O)c2ccccc2)CC1)c1c(N)n(CC(C)C)c(=O)[nH]c1=O
O=C(C[C@H]1C/C=C\C[C@@H](NC(=O)OCC2c3ccccc3-c3ccccc32)C(=O)O[C@@H](c2ccccc2)CNC1=O)N[C@H](CO)Cc1ccccc1
CN(C)S(=O)(=O)c1ccc(C(=O)NCCN=C2NS(=O)(=O)c3ccccc32)cc1
COC(=O)[C@H](Cc1ccccc1)NC(=O)[C@@H]1C[C@H]1[C@@H](NC(=O)OCc1ccccc1)c1ccccc1
O=C(O)c1cscn1
COc1ccc(-c2nc(CS(=O)(=O)CC(=O)NCc3cccc(Br)c3)c(C)o2)cc1
CC1(C)CC(O)C(CCC(O)c2ccccc2)C(C)(C)N1 (configuration not stated)
O=C(Nc1cc(S(=O)(=O)N2CCOCC2)ccc1OCC(F)(F)F)c1ccc(N2CCCC2=O)cc1
Cc1ccc(O)c(-c2cc(C(=O)Nc3c(C)n(C)n(-c4ccccc4)c3=O)[nH]n2)c1
NC(=O)Cn1nc([N+](=O)[O-])nc1Oc1ccc(Br)cc1
COc1ccc(C2OC(=O)CC2C(=O)NC(C)C)cc1 (configuration not stated)
